Screening data deposited in PubChem by Broad Institute.
This is a sample that favours compounds with a hit; in the whole collection about 2.8% have one here.
PAX8 inh HTS – lowers PAX8-driven luciferase in RMG-I cells; RMG-I TPO-luciferase reporter, SteadyGlo, 24 h; inhibition, % at 12.6 µM; 1.2% of 360,000 active; AID 652154;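 active = mean replicate inhibition at least 60% with every replicate also reaching 60%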;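 also: luciferase light reporting Pax8 driven TPO promoter activity; plate controls were median of neutral control wells for no effect and mitoxantrone controls for full effect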
N-glyco inh – blocks N-linked glycosylation in D54 reporter cells; D54 ERlucT glycosylation luciferase reporter, 24 h; percent of 100 nM tunicamycin response; reporter increase, % at 12.5 µM; 0.23% of 360,000 active; AID 588692;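 active = mean luciferase reporter signal, scaled so untreated is 0 and the glycosylation-blocking control 100, at or above a set limit in every replicate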;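 also: luciferase carries N-glycosylation sites so blocking glycosylation raises the light; 0% = median of neutral control wells and 100% = median of 100 nM tunicamycin wells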
NSD2 HMT inh – inhibitors of human histone methyltransferase NSD2. O96028. NSD2 peptide methylation, AlphaScreen, 120 min. inhibition, % at 12.5 µM. 0.54% of 310,000 active; in the data active = inhibition above about 50%
Target sequence (O96028 whole entry, looked up): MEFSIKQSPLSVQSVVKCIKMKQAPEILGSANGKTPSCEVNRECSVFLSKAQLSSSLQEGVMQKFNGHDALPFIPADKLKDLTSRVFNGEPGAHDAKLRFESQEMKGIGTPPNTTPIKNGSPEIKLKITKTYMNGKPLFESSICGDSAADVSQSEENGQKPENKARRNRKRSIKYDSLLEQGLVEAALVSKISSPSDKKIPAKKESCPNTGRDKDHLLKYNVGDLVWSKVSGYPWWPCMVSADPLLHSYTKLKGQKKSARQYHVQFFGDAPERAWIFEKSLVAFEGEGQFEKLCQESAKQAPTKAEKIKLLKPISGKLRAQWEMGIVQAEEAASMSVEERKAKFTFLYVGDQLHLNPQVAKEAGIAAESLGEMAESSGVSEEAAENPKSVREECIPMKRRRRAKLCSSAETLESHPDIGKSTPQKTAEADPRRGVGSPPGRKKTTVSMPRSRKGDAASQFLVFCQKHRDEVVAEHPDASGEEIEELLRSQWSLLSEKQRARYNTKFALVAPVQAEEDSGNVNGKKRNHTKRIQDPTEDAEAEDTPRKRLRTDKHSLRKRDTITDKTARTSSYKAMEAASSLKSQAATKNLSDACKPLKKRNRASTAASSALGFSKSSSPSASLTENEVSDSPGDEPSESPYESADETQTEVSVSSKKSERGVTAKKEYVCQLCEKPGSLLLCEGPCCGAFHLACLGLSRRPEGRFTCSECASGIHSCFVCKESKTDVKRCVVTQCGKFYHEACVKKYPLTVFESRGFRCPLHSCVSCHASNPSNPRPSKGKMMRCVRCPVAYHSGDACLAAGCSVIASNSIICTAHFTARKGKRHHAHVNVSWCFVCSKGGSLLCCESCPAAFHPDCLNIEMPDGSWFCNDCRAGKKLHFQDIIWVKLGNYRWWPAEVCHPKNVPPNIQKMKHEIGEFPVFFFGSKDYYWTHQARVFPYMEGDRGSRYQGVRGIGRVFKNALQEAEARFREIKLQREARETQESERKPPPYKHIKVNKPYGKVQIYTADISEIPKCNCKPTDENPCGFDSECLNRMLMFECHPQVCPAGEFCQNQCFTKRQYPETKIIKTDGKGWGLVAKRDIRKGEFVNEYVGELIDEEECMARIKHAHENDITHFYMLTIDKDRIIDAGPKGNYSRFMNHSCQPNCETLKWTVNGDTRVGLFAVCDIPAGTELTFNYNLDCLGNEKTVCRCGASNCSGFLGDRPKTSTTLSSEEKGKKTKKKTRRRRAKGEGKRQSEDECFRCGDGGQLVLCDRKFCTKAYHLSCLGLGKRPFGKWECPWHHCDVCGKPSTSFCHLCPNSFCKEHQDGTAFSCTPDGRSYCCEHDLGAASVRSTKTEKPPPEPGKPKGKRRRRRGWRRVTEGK
LMP1 NFkB inh – inhibitors of Epstein-Barr LMP1-induced NF-kappaB reporter | LMP1-induced NF-kappaB luciferase reporter cells, luminescence | inhibition, % at 12.5 µM | 0.69% of 350,000 active; in the data active = inhibition above about 41%;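 also: 0% = neutral control wells and 100% = reference inhibitor control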
Env fusion inh – inhibitors of HIV Env-mediated cell fusion; HeLa-JRFL Env/CEM21 cell fusion, luciferase; inhibition, % at 12.3 µM; 1.1% of 360,000 active; AID 651610;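 active = mean replicate inhibition score of at least 50 and every replicate individually at or above 50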;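 also: 0% = plate neutral controls and 100% = maraviroc near 300 nM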
Shn3 inh set2 – Schnurri-3 reporter inhibition in Clone20 osteoblasts. Clone20 osteoblast Shn3 3'UTR firefly luciferase, 24 h. inhibition, % at 12.5 µM. 0.52% of 360,000 active. AID 588674;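 active = mean inhibition of at least 75% with every replicate also reaching 75%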;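 also: 0% = median of neutral control wells and 100% = pilot-screen positive control compound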
The depositor's hits bear a star; i = inactive; ? = inconclusive; . = not tested or not shown; [ ] = remark or other dose.

SMILES | PAX8 inh HTS | N-glyco inh | NSD2 HMT inh | LMP1 NFkB inh | Env fusion inh | Shn3 inh set2
COc1ccc(S(=O)(=O)Nc2ccc3c(c2)C(=O)N([C@H](C)CO)C[C@@H](C)[C@H](CN(C)C(=O)Nc2ccc(C(F)(F)F)cc2)OCCCC[C@@H](C)O3)cc1 | 61.9* | . | . | . | -48.4[16.7 µM] | .
COc1ccc(C(=O)Nn2c(SCC(=O)NCc3ccco3)nc3ccccc3c2=O)cc1 | . | -18.1 | -4.7 | 49.5* | . | 12.5
COc1ccc(NC(=O)Nc2ccc3c(c2)CC(=O)N([C@@H](C)CO)C[C@H](C)[C@@H](CN(C)Cc2ccc(Oc4ccccc4)cc2)O3)cc1 | 23.5 | . | . | . | -8.2[16.7 µM] | .
Cc1ccc(C(=O)N2CCN(c3ccc(NC(=O)c4ccc5c(c4)OCCO5)cc3)CC2)cc1 | 12.6 | -4.8 | -1.0 | 18.8 | 64.8* | 70.2
C=C1CCC[C@]2(C)C[C@H]3OC(=O)C(CN4CCCCC4CO)[C@H]3CC12 (stereo partly drawn) | -7.2 | -12.3 | 0.8 | 90.6* | -34.5 | -27.3
C[C@@H]1CCCCO[C@@H](CN(C)S(=O)(=O)c2cccs2)[C@H](C)CN([C@@H](C)CO)C(=O)c2cc(NC(=O)c3ccccc3)ccc2O1 | -3.2 | . | . | . | 14.0[16.7 µM] | .
N#Cc1c(N2CCCC(O)C2)nc(N)c2c(N)nc3c(c12)CC(=O)N3C12CC3CC(CC(C3)C1)C2 (stereo not drawn) | 32.4 | 40.6* | 25.6 | -15.5 | -26.5 | 6.8
C[C@H](CO)N1C[C@H](C)[C@@H](CN(C)Cc2ccccc2)Oc2ccc(NC(=O)NC3CCCCC3)cc2CC1=O | 4.8 | . | . | . | -7.3[16.7 µM] | .
COc1ccc(C(=O)/C=C/C(=O)N(CC(=O)NC2CCCCC2)Cc2ccccc2)c(O)c1 | ? | 8.3 | 1.7 | -5.3 | -101.7 | 95.1*
C[C@@H]1CCCCO[C@H](CN(C)C(=O)Nc2ccccc2)[C@H](C)CN([C@@H](C)CO)C(=O)c2cc(NS(C)(=O)=O)ccc2O1 | 4.7 | . | . | . | 5.1[16.7 µM] | .
Cc1ccccc1C(=O)N1CCN(c2ccc(NC(=O)c3ccc4c(c3)OCCO4)cc2)CC1 | 35.7 | -12.0 | -0.1 | 43.2* | 46.8 | 85.9*
C[C@H](CO)N1C[C@H](C)[C@@H](CN(C)S(=O)(=O)c2ccccc2)Oc2ncc(-c3cccc(C(=O)N(C)C)c3)cc2C1=O | 1.1 | . | . | . | -3.3[16.7 µM] | .
Cc1nnc(NC(=O)CCS(=O)(=O)c2ccccc2)s1 | 22.2 | -7.4 | -0.2 | 18.4 | 0.2 | -7.8
Oc1ccc2ccccc2c1/C=N/Nc1nnc(-c2ncc[nH]2)c2ccccc12 | . | -12.0 | . | 59.4* | -61.8 | 91.7*
CCOc1ccc(N2CC(C(=O)Nc3nnc(Cc4ccc(OC)cc4)s3)CC2=O)cc1 (stereo not drawn) | 4.8 | 1.3 | 6.6 | 8.1 | 2.1 | -5.1
Nc1ccc2nc(-c3ccccc3)c(-c3ccccc3)nc2c1 | 7.7 | 32.7* | -26.7 | -23.1 | -9.1 | -6.8
Cc1cccc(C(=O)N2CCC(=O)N([C@H](COCc3ccccc3)Cc3ccccc3)CC2)c1 | 8.5 | . | . | . | -22.4 | .
CC(C)C[C@H]1CNC(=S)N1C[C@H]1CCCN1C[C@H](Cc1ccccc1)N1C[C@H](Cc2ccc(O)cc2)N(CC2CCCCCC2)C1=S | 13.0 | -13.8 | . | . | -12.7 | 7.0
COC1=C(Nc2ccccc2OC)C(=O)c2ccccc2C1=O | 10.3 | 5.9 | 74.2* | -0.4 | 2.9 | -4.5
CC1=C/C(=C\c2ccc(Br)o2)C(=O)O1 | 4.0 | 3.8 | 97.8* | -4.8 | 4.0 | -7.0
Cc1ccc(S(=O)(=O)N2C[C@H]3[C@H]4C(=O)N(Cc5ccccc5)C(=O)[C@H]4CC(=O)[C@H]3[C@@H]2c2ccccc2F)cc1 | -11.5 | -0.2 | . | . | ? | -10.2
O=C(Cc1ccccc1)N[C@@H]1C=C[C@@H](CC(=O)N2CCCCC2)O[C@@H]1CO | -15.5 | . | . | . | 13.8[16.7 µM] | .
C[C@@H]1CCCCO[C@@H](CN(C)C(=O)Nc2ccc3c(c2)OCO3)[C@@H](C)CN([C@@H](C)CO)C(=O)c2cc(N(C)C)ccc2O1 | 0.5 | . | . | . | 14.5[16.7 µM] | .
C[C@@H]1CN([C@@H](C)CO)C(=O)Cc2cc(NS(=O)(=O)c3ccc(Cl)cc3)ccc2O[C@@H]1CN(C)C(=O)Nc1ccc2c(c1)OCO2 | -9.8 | . | . | . | -10.4[16.7 µM] | .
Cn1c(=O)c2[nH]c(N=Nc3ccc(N)cc3N)nc2n(C)c1=O | -8.7 | 3.1 | 1.7 | 51.1* | -0.9 | -1.9
SMILES | PAX8 inh HTS | N-glyco inh | NSD2 HMT inh | LMP1 NFkB inh | Env fusion inh | Shn3 inh set2
CCCCCCC(=O)N(O)C1CC(=O)N(Cc2ccccc2)C1=O (stereo not drawn) | . | 49.2* | -0.7 | 51.8* | 40.8 | -23.0
C[C@H](CO)N1C[C@H](C)[C@@H](CN(C)C(=O)NC2CCCC2)Oc2ncc(-c3ccc(F)cc3)cc2C1=O | 4.2 | . | . | . | 12.2[16.7 µM] | .
C[C@@H](NC(=O)C[C@@H]1CC[C@@H]2[C@H](COC[C@H](O)CN2Cc2cc(F)ccc2F)O1)c1ccccc1 | 67.7* | . | . | . | 14.5[16.7 µM] | .
C[C@@H]1CCCCO[C@@H](CN(C)Cc2ccc(Cl)c(Cl)c2)[C@H](C)CN([C@@H](C)CO)C(=O)c2cc(NC(=O)Cc3ccccc3)ccc2O1 | 86.6* | . | . | . | -55.4[16.7 µM] | .
Cc1ccsc1C(=O)OCC(=O)c1cc(C)n(C)c1C | 47.6 | -23.6 | -0.6 | 51.4* | . | 31.8
Cc1cc(OCCOCCNCc2ccccc2)ccc1C(C)C | 17.9 | -1.5 | 9.7 | 3.8 | 93.2* | 6.8
C[C@H]1C[C@H]2[C@@H]3CCC4=CC(=O)C=C[C@]4(C)[C@@]3(F)[C@@H](O)C[C@]2(C)[C@@]1(O)C(=O)CO | -22.5 | 7.1 | . | 45.5* | i | 72.4
CC(C)N1CCc2c(sc(NC(=O)c3ccc([N+](=O)[O-])o3)c2C(N)=O)C1 | 95.6* | -23.8 | 12.7 | 1.8 | 106.4* | -62.3
C[C@H](CO)N1C[C@H](C)[C@@H](CN(C)C(=O)Nc2ccc(F)cc2)Oc2ccc(N(C)C)cc2CC1=O | 17.7 | . | . | . | . | .
COc1cc(N)c2ncccc2c1OC | 20.0 | 3.3 | 14.2 | 6.0 | 1.3 | 5.8
COC(=O)CN(C(=S)Nc1ccccc1)C1CC(=O)N(c2ccc(OC)cc2)C1=O (stereo not drawn) | . | 1.0 | 4.1 | 0.7 | . | 0.9
CC(C)NC(=O)Nc1ccc2c(c1)C(=O)N([C@H](C)CO)C[C@@H](C)[C@@H](CN(C)S(C)(=O)=O)O2 | -22.1 | . | . | . | -13.2[16.7 µM] | .
COC(=O)c1c(NC(=O)C(C)(C)C)sc2c1C(C(=O)OC)CC2 (stereo not drawn) | -5.4 | 3.5 | 2.3 | 2.5 | i | 3.1
Cc1c(C(C)C)c(=O)n(-c2ccc(S(=O)(=O)NC3CCCCC3)cc2)n1C | 19.8 | -6.0 | -4.1 | 23.3 | 26.9 | 88.0*
COc1cccc(S(=O)(=O)N(C)C[C@H]2Oc3cc(C#CCC(C)C)ccc3S(=O)(=O)N([C@@H](C)CO)C[C@H]2C)c1 | . | . | . | . | 71.3*[16.7 µM] | .
Cc1ccc(S(=O)(=O)Nc2ccc3c(c2)CC(=O)N([C@H](C)CO)C[C@@H](C)[C@@H](CN(C)S(=O)(=O)c2cccs2)O3)cc1 | 6.8 | . | . | . | 27.1[16.7 µM] | .
CC(C)NC(=O)N(C)C[C@@H]1OCCCC[C@@H](C)Oc2ccc(NS(=O)(=O)c3ccc(F)cc3)cc2C(=O)N([C@H](C)CO)C[C@H]1C | 5.3 | . | . | . | -58.3[16.7 µM] | .
CO[C@H]1CN(C)C(=O)c2ccc(NS(C)(=O)=O)cc2OC[C@H](C)N(CC2CCCCC2)C[C@H]1C | . | . | . | . | 12.2[16.7 µM] | .
C[C@H]1CN([C@@H](C)CO)C(=O)c2c(c3ccccc3n2C)-c2ccccc2CO[C@@H]1CN(C)C(=O)Nc1cccc(C(F)(F)F)c1 | 48.1 | . | . | . | . | .
C[C@H]1CN([C@@H](C)CO)C(=O)c2cc(/C=C/c3ccccc3)cnc2O[C@@H]1CN(C)S(=O)(=O)c1cn(C)cn1 | 6.7 | . | . | . | 35.5[16.7 µM] | .
COc1ccc(S(=O)(=O)N(C)C[C@H]2OCCCC[C@@H](C)Oc3ccc(NC(=O)CCCCCC(=O)Nc4ccccc4N)cc3C(=O)N([C@H](C)CO)C[C@@H]2C)cc1 | -2.2 | . | . | . | 6.5[16.7 µM] | .
